Data as given in PubChem BioAssay.
Unmarked numbers belong to inactive results. Activity calls are given as the source filed them.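 Rule for the calls: active = inhibition above the hit cutoff set in the earlier primary screen (cut at about 27% in these data); inactive = the rest.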

Target: Protein phosphatase methylesterase 1 (Homo sapiens) (UniProt Q9Y570)
Assay: PME-1 inhibitor activity retest, confirmation, biochemical, fluorescence polarization, FP-Rh probe, triplicate (AID 2171);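 note: 0% = enzyme with DMSO and 100% = wells lacking PME-1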
Conditions: recombinant PME-1, FP-Rh probe fluorescence polarization; at 5.9 µM; active compounds read high

Sequence of Protein phosphatase methylesterase 1 (Homo sapiens) (Q9Y570 whole entry, looked up): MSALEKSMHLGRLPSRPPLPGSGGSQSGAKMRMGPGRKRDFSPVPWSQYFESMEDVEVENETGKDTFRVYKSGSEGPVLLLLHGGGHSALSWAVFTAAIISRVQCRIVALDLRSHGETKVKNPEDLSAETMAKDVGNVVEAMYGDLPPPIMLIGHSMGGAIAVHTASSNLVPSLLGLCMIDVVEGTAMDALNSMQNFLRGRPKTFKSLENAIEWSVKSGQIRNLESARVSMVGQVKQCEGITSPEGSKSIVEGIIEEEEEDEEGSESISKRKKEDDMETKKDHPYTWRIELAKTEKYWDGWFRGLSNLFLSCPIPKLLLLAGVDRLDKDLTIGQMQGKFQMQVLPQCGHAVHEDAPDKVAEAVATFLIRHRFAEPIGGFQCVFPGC

Row | SMILES | inhibition
1 | CCN(CC)c1nc2c3c(nc4c(c3c1C#N)CC(=O)N4c1ccc(Cl)cc1)NC(C)=N2 | 9.8%
2 | N#Cc1c(N)n(CCOC(=O)c2cccc([N+](=O)[O-])c2)c2nc3ccccc3nc12 | 19.5%
3 | COc1cc(C(=O)Nc2c(C(=O)O)[nH]c3ccc(Br)cc23)cc(OC)c1OC | 23.4%
4 | C/C(=N\Nc1ccccc1C(=O)O)c1ccncc1 | 1.32%
5 | COc1cc(/C=C2\CCC/C(=C\c3ccc(O)c(OC)c3)C2=O)ccc1O | 39.5% (active)
6 | Cc1cccc(NC(=O)COC(=O)c2cccc3c2C(=O)c2ccccc2C3=O)c1C | 37.5% (active)
7 | O=C(NNc1c2ccccc2nc2ccccc12)c1ccc(O)cc1O | 65.2% (active)
8 | Cc1ccsc1/C=N/n1c(-c2cc(-c3ccccc3)n[nH]2)n[nH]c1=S | 22%
9 | CCc1ccc(OC)c(S(=O)(=O)Nc2ccc(Cc3ccncc3)cc2)c1 | 31.8% (active)
10 | CCc1ccc(NC(=O)Nc2cccs2)cc1 | 17.9%
11 | CN(C)c1ccc(NC(=O)Nc2ccc3snnc3c2)cc1 | 21%
12 | CCn1c(CSc2n[nH]c(N)n2)nc2cc(C(=O)O)ccc21 | 33.5% (active)
13 | Oc1c(Br)cc(C=Nc2ccc3nc(-c4ccccc4)[nH]c3c2)c(O)c1Br | 5.82%
14 | Cc1nc(S/C(=C/c2ccc(-c3cc(Cl)ccc3C)o2)C(=O)O)n[nH]1 | 26.7% (active)
15 | Cc1ccc(NS(=O)(=O)c2ccc3c(c2)C(=O)c2ccccc2C3=O)c(C)c1 | 24.5%
16 | Cc1cc2nc3ccc(N(C)C)cc3nc2cc1N | 20%
17 | Cc1cc(N/N=C/c2c(O)ccc3ccccc23)nc(-c2ccccc2O)n1 | 23.6%
18 | O=C(N/N=C/c1ccc(O)cc1)c1cccc(N/N=C/c2ccc(O)cc2)c1 | 18.8%
19 | Cc1c2cc(O)c(=O)cc-2oc2cc(O)c(O)cc12 | 143% (active)
20 | CCCC(=Nc1ccc(N)cc1)C1=C(O)C(C(=O)OC)C(C)(C)CC1=O (centres undefined) | 4.48%

Row | SMILES | inhibition
21 | CCCCC(=O)NC(c1ccccc1Cl)c1c(O)ccc2ccccc12 (centres undefined) | 32.1% (active)
22 | COc1ccc(OC)c(-c2c3cc(O)c(=O)cc-3oc3cc(O)c(O)cc23)c1 | 169% (active)
23 | Fc1ccc2nc(Nc3nc4cc5c(cc4s3)OCCO5)sc2c1 | 77.5% (active)
24 | Cn1c(=O)c(Nc2ccc(O)cc2)c2c3c(cccc31)C(=O)c1ccccc1-2 | 36% (active)
25 | Cn1c(N/N=C/c2c[nH]c3ccccc23)nc2ccccc21 | 28.6% (active)
26 | C/C(=N/Nc1ccnc2cc(Cl)ccc12)c1ccc(O)cc1 | 10.9%
27 | O=C(O)c1cc(N/N=C/c2c(O)ccc3ccccc23)ccc1Cl | 20.7%
28 | CCn1c(CSc2nnc(-c3ccncc3)n2C)nc2cc(C(=O)O)ccc21 | 51.5% (active)
29 | Oc1ccc(/C=N/Nc2cccc3cccnc23)c(O)c1 | 82.7% (active)
30 | CCCOc1ccc([C@@H]2C3CN(C(=O)OCC)CC=C3C(C#N)=C(N)C2(C#N)C#N)cc1OC (some centres undefined) | 53.6% (active)
31 | COc1ccc2[nH]c(=O)c(-c3noc(-c4ccccc4)n3)cc2c1 | 28.2% (active)
32 | CC1=NN(c2ccccc2)C(=O)C1N=Nc1cccc(O)c1 (centres undefined) | 28.1% (active)
33 | Cc1ccc(NC(=O)CS(=O)CC(=O)Nc2ccccc2-c2ccc(C)o2)cc1 (centres undefined) | 2.84%
34 | COc1cc2c(cc1NC(=O)c1cccnc1)oc1ccccc12 | 25.8%
35 | CCc1ccc(S(=O)(=O)/N=C2\C=C(Nc3cccc(C(=O)O)c3)C(=O)c3ccccc32)cc1 | 38.4% (active)
36 | Cc1ccc2[nH]c(C)c(/C=N/Nc3nc4ccccc4s3)c2c1 | 41.1% (active)
37 | CC(C)Nc1nnc(SCC(=O)Nc2ccc3c(c2)C(=O)c2ccccc2C3=O)s1 | 36.4% (active)
38 | S=C(Nc1ccc(N2CCOCC2)cc1)Nc1ccc2nc(-c3ccco3)c(-c3ccco3)nc2c1 | 24.7%
39 | CCOc1ccc(N=C/C=C/c2ccccc2)c(O)c1 | 9.57%
